Out of some 310,000 compounds screened, about 2,200 (0.71%) showed an effect of 50% or more. The effect is printed as a negative number. For the sample, strong results were picked, then their nearest neighbours and some compounds at random.
target: human ether-à-go-go-related gene (hERG) potassium channel (human, UniProt Q12809); experiment: primary screen, population patch clamp on CHO cells stably expressing hERG; higher = less effect of the substance
Sequence (Q12809 whole entry, looked up): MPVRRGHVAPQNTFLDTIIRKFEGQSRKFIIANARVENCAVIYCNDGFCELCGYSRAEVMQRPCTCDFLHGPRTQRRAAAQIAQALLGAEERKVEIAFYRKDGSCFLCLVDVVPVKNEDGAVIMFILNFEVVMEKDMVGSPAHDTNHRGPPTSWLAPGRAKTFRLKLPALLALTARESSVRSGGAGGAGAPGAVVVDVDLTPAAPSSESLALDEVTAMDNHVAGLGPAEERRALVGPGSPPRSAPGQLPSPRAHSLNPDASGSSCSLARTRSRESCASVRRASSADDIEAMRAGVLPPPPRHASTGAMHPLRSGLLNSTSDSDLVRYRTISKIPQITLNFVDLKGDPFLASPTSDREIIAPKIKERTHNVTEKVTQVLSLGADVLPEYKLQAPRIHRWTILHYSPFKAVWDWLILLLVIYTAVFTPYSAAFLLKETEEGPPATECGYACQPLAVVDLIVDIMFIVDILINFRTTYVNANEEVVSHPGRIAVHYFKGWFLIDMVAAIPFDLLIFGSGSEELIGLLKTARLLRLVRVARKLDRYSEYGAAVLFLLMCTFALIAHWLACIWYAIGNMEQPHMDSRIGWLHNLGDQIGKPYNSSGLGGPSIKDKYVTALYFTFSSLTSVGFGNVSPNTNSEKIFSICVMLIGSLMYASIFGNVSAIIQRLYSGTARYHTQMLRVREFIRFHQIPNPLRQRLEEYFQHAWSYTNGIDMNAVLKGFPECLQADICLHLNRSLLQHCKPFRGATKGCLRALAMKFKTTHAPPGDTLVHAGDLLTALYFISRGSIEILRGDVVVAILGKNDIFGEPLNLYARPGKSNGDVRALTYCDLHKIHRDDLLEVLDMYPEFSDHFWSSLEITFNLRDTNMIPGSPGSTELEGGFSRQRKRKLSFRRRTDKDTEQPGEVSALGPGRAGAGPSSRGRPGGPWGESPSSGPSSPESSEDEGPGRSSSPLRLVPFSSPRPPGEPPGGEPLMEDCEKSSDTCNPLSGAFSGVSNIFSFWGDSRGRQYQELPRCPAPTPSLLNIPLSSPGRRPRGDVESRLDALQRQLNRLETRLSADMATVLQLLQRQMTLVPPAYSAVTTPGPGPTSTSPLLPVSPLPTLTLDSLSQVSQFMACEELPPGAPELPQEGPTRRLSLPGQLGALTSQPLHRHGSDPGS

Row | Compound | hERG current change (%, negative = inhibition) at 1uM
1 | Cc1ccc(S(=O)(=O)N2CCN(CC(=O)NC3CCCc4ccccc43)CC2)cc1C.O=C(O)C(=O)O (centres unmarked) | 1.77%
2 | C/C(=N/NC(=O)c1cccnc1)C1=C(O)CC(C)(C)CC1=O | 18.4%
3 | O=C(Nc1ccc(S(=O)(=O)NC2CCCCC2)cc1)c1ccc(Br)o1 | 1.61%
4 | CCOc1ccc(N(CC(=O)NC2CCCCC2)C(=O)CNC(=O)c2ccco2)cc1 | -5.99%
5 | Cc1cc(Cl)c2oc(C(=O)N3CCN(c4cccc(C)n4)CC3)c(C)c2c1 | 14%
6 | CC(C)(C)SCCNC(=O)c1ccc(Cl)c([N+](=O)[O-])c1 | 8.24%
7 | CN(C(=O)CSc1nnc(CNC(=O)c2ccccc2)o1)c1ccccc1 | 1.84%
8 | O=C(Cc1ccc(Cl)cc1)N1CCc2ccccc2C1 | 21.7%
9 | Cc1cccn2c(=O)c3cc(C(=O)NCC4CCCO4)c(=N)n(CC4CCCO4)c3nc12 (centres unmarked) | -84.8%
10 | CCCSc1nnc2n(N)c(=O)c3ccccc3n12 | 11.3%
11 | Cc1ccc2c(c1)c(C)c(C)n2CC(O)Cn1nnc2ccccc21 (centres unmarked) | 12.4%
12 | Cc1ccc(CNC(=O)CSc2nc3ccccc3c(=O)n2CCCO)cc1 | -51.3%
13 | Cc1ccc(C)c(NC(=O)CCN2C(=O)c3ccccc3C2=O)c1 | 15.3%
14 | O=C(CN1CCN(CC(=O)Nc2ccc(-c3ccccc3)cc2)CC1)Nc1ccc(F)cc1 | -13.7%
15 | Cc1ccc(Cn2c(=N)c(C(=O)NCC3CCCO3)cc3c(=O)n4cccc(C)c4nc32)cc1 (centres unmarked) | -85.9%
16 | COC(=O)C(NC(C)=O)(Nc1ccc(C)cn1)C(F)(F)F (centres unmarked) | 21.1%
17 | CCOC(=O)c1cnc2ccc(OC)cc2c1NCc1ccccc1 | -33.4%
18 | CC(C)CN(C(=O)COC(=O)c1cnc(Cl)c(Cl)c1)c1c(N)n(Cc2ccccc2)c(=O)[nH]c1=O | 8.68%
19 | COc1ccc(/C=C(/NC(=O)c2ccccc2)C(=O)N2CCCC2)cc1OC | 14.3%
20 | CN(C)CCCNC(=O)c1ccc(Cl)c(S(=O)(=O)N2CCCCCC2)c1.Cl | -70%
21 | COc1ccc(CCNC(=O)/C=C/c2ccc3ccccc3n2)cc1OC | 10.9%
22 | CCN(CC)CCN1C(=O)C(=O)/C(=C(/O)c2ccc(F)cc2)C1c1cccnc1 (centres unmarked) | 14.9%
23 | O=S(=O)(Nc1nc2ccccc2nc1Cl)c1ccc2c(c1)OCCO2 | 8.99%
24 | COc1ccc(CN2C3CCCC2CC(NC(=O)Nc2ccccc2)C3)cc1 (centres unmarked) | -64%
25 | O=C(N/C(=C\c1cccs1)C(=O)N1CCCCCC1)c1ccccc1 | 1.61%
26 | Cc1nn2cc(-c3ccc(Cl)cc3)cnc2c1Cl | 13.1%
27 | COc1ccc2[nH]c(=O)c(CN(Cc3cccnc3)S(=O)(=O)c3ccccc3F)cc2c1 | 7.89%

Row | Compound | hERG current change (%, negative = inhibition) at 1uM
28 | O=C(/C=C/c1ccc(F)cc1)NCCCN1CCN(CCCNC(=O)/C=C/c2ccc(F)cc2)CC1 | -72.5%
29 | COc1ccccc1C(=O)Nc1ccnn1C1CCN(C/C=C/c2ccccc2)CC1 | -85.6%
30 | CCN(CC)CCC(c1ccc2c(c1)OCO2)c1c(O)cc(OC)cc1OC (centres unmarked) | -73.4%
31 | CN(CC1CCCN(CCc2cccc(C(F)(F)F)c2)C1)C(=O)c1ccco1 (centres unmarked) | -38.3%
32 | CC1CCc2nc(NC(=O)Cc3cccs3)sc2C1 (centres unmarked) | 12.7%
33 | Cc1onc(-c2ccccc2Cl)c1C(=O)N1CCN(c2ccccc2)CC1 | 1.1%
34 | CN1CCN(c2ccc([N+](=O)[O-])cc2C(=O)c2ccc(Cl)cc2)CC1 | -24.3%
35 | O=C(OCc1nnc(-c2ccc([N+](=O)[O-])cc2)o1)C1CCN(C(=O)c2ccc(F)cc2)CC1 | -71.4%
36 | COc1ccc(C(=O)NCCN2CCN(C(=O)c3ccc(OC)c(OC)c3)CC2)cc1OC | 13.2%
37 | Cl.NS(=O)(=O)c1ccc(CCNCc2ccccc2OCc2ccc(F)cc2)cc1 | -21.5%
38 | COc1cc2c3nnc(-c4ccc(F)cc4)c-3cn(Cc3ccc(F)cc3)c2cc1OC | -5.13%
39 | Cc1ccc(NC(=O)CSc2sc3c(O)cc(=O)[nH]c3c2C#N)cc1C | 0.874%
40 | COc1ccc(C(=O)NCC(=O)OC2CCCCC2=O)cc1 (centres unmarked) | -0.0213%
41 | Cc1cccc(-c2c3c(=O)n(C)c(=O)n(C)c3cn2-c2ccc(O)cc2)c1 | 13.8%
42 | O=C(CCc1ccccc1)Nc1ccnn1C1CCN(Cc2ccc(OCCO)cc2)CC1 | -9.11%
43 | C=CCNC(=O)c1ccccc1NC(=O)C1CCN(S(=O)(=O)c2ccc(SC)cc2)CC1 | -56.8%
44 | Cc1ccc(N2C(=O)C3CC(c4ccccc4)=C4C5C=CC(C6C(=O)N(c7ccc(C)cc7C)C(=O)C56)C4C3C2=O)c(C)c1 (centres unmarked) | 3.95%
45 | CCC(C)N(CCNC(=O)CC1Oc2ccc(C)cc2NC1=O)C1CCCCC1 (centres unmarked) | -58.1%
46 | COc1cc(O)c(C(CCN2CCCC2)c2ccc3c(c2)OCO3)c(OC)c1 (centres unmarked) | -41.5%
47 | O=C1NC(C(F)(F)F)(C(F)(F)F)N=C2SC=CN12 | 1.69%
48 | Cc1sc2nc(CN3CCCC3)nc(N3CCN(S(=O)(=O)c4ccccc4)CC3)c2c1C | -19.4%
49 | O=C1OCCC1Sc1nc2ccccc2c(=O)n1Cc1ccc(F)cc1 (centres unmarked) | -37.5%
50 | CCn1c(Cn2nnc(-c3ccccc3)n2)nnc1SCC(=O)Nc1ccc(C(C)=O)cc1 | 5.63%
51 | Cc1ccc(-n2cccn2)c(CN2CCCC(C(=O)c3ccc4c(c3)OCO4)C2)c1 (centres unmarked) | -83.5%
52 | CCn1c(SCC(=O)N2CCCCCC2)nc2ccccc2c1=O | 2.02%
53 | COc1ccc(CN2CCNC(=O)C2CC(=O)NCCc2nc(C)c3c(n2)CCC3)cc1C (centres unmarked) | 32.9%

Reference: paper PMC4336329 (PLoS ONE, 2015)
